AID923: qHTS Assay for Allosteric/Competitive Inhibitors of Caspase-1: Spectroscopic Profiling in AFC Spectral Region. compound fluorescence, AFC spectral region (405/520 nm). Potency, µM (top dose mostly 57.5 µM), for inactives: at the top dose fluorescence increase, actives largely listed as activators. 1.1% of 75,000 active; further: potency means the concentration at half of the fitted maximal effect; 0% is about no effect
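Titrations up to 57 uM read every 20 sec for 3 min (405/520 nm) with 50 nM caspase 1 and 5 uM Ac-WEHD-AFC, pH 7.5 HEPES buffer. Fluorescence-vs-time intercept gave baseline, scaled against on-plate AFC standard.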
CRE-bla Fsk: modulators of forskolin-stimulated CRE signaling in CHO cells. CHO CRE-bla reporter (cAMP response element driving beta-lactamase), forskolin EC10, beta-lactamase ratio. Potency, µM (top dose mostly 38.2 µM), for inactives: at the top dose activity change, negative = inhibition, usual class: activators. 2.5% of 71,000 active. AID 662; active means well fitted activation curve with a large enough effect in the signal ratio, with a control signal flat, not every such curve was filed as active; inconclusive means small, poorly fitted or top-dose-only effect, or effect the other way, or a change in a side signal; the % refers to the signal ratio; further: potency means the concentration at half of the fitted maximal effect; % of control where 0% means no effect
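CRE-bla CHO cells stimulated with EC10 NKH 477 (water-soluble forskolin) and compound titrations, 3 h at 37C; beta-lactamase read with CCF4 after 2 h at room temperature. Activity from 460/530 nm emission ratio, AC50 values for positive or negative modulation.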
4MU fluor: compound fluoresces in the 4-MU spectral region. compound autofluorescence, 340/450 nm, 4-MU equivalents; active compounds read high. AID 589. 11% of 59,000 active. max dye-equivalent concentration, M; in the data active means max dye-equivalent concentration above about 10 nM; inconclusive means mostly about 1.1 nM to 9.6 nM
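Compounds in 100 mM Tris, pH 8.0, sat 15 min at room temperature before fluorescence was read at 340 nm excitation/450 nm emission; a per-plate six-point 4-MU standard curve converted signals to dye-equivalent concentration at each compound concentration.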
HSD17B inh: inhibitors of human HSD17B10 dehydrogenase; Potency, µM (highest dose often 57.1 µM), inactives show top-dose activity change, negative = inhibition, usual class: inhibitors; recombinant HSD17B10, NADH fluorescence kinetic; 7.6% of 75,000 active; Q99714; AID 893;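 further: the protocol describes HADH2 (HSD17B10) and not the HSD17B4 of the title; potency means the concentration at half of the fitted maximal effect; on the % scale 0 is the no-effect control and ±100 the full control effect; nearly all actives have a fitted effect of over 70% in size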
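20 nM HADH2, pH 9.0 Tris/Tween; cpd preinc 15 min RT; start w/ 1 mM NAD+ + 90 uM b-hydroxybutyryl-CoA; kinetic fluor ex360/em450 q30s x 4 min; delta last-first.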
HADH2 inhib: blocks human hydroxyacyl-CoA dehydrogenase type II | Q99714 | recombinant HADH2, NADH fluorescence, beta-hydroxybutyryl-CoA | Potency, µM (series often up to 57.1 µM), without a hit: top-dose activity change, negative = inhibition, actives largely listed as inhibitors | 3.4% of 73,000 active; further: potency means the concentration at half of the fitted maximal effect; on the % scale 0 is the no-effect control and ±100 the full control effect; nearly all actives have a fitted effect of over 60% in size
Target sequence (Q99714 whole entry, looked up, one chain of several): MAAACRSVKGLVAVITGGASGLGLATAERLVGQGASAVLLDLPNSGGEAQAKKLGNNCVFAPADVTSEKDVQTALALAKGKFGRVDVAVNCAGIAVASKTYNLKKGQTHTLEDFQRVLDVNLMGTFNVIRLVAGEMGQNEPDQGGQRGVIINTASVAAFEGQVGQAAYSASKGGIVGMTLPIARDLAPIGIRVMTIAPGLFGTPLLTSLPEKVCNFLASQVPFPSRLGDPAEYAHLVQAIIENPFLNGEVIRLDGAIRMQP
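E. coli-expressed His-tagged HADH2 tested at 20 nM in alkaline Tris buffer (pH 9.0); oxidation of 90 uM beta-hydroxybutyryl-CoA with 1 mM NAD+ tracked fluorimetrically for 4 min.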
A350 autofl: compound fluoresces in the Alexa 350 spectral region; Compound autofluorescence, 340/450 nm, Alexa 350 dye-equivalents; active compounds read high; AID 590; max dye-equivalent concentration, M; 11% of 59,000 active; in the data active means max dye-equivalent concentration above about 10 nM; inconclusive means mostly about 1.1 nM to 9.6 nM
* = called active by the depositor; i = inactive; u = inconclusive; x = no result given; [ ] = remark or other dose. Most compounds without a hit are left out; they make up all but 14% or so of the library. Unless noted, the call rests on the fitted dose curve; in most records, active means well fitted curve in the direction sought with a large enough effect; inconclusive means small, poorly fitted or top-dose-only effect, or another doubt; inactive means no such curve, though single readings can be large; an effect the other way counts as inactive or inconclusive.

SMILES	AID923	CRE-bla Fsk	4MU fluor	HSD17B inh	HADH2 inhib	A350 autofl
CCOc1ccc(NS(=O)(=O)c2ccc3[nH]cc(C(=O)NC(C)CC)c(=O)c3c2)cc1 (stereo unspecified)	0%	u	i	u	-3%	i
CCc1ccc2oc(-c3cc(N)ccc3Cl)nc2c1	1%	-6%	u	20µM*	10%	u
Cc1cc(=O)[nH]c(SCCOc2ccc(OC(C)C)cc2)n1	-2%	-5%	9.6e-08M*	6%	-11%	6.6e-08M*
CCOc1cc2[nH]c(=O)n(CCCC(=O)NCc3ccco3)c(=O)c2cc1OCC	0%	-1%	u	25µM*	14%	u
CCCn1c(-c2ccc(F)cc2)nc2c(N3CCCN(Cc4ccccc4)CC3)nc(C)nc21	1%	1%	x	32µM*	-17%	x
CCOC(=O)c1sc(NC(=O)COC(=O)Cn2cnc3ccccc32)c(C(=O)OCC)c1C	-1%	u	i	-2%	-2%	i
O=C(Cc1c(C(=O)O)[nH]c2ccccc12)Nc1ccc2c(c1)OCO2	0%	10%	i	1%	-2%	i
Cc1cc(Nc2cccc(C)c2C)n2nc(C)nc2n1	-1%	u	x	2%	-1%	x
Cc1noc(C)c1CSc1nc2[nH]ncc2c(=O)n1-c1ccccc1	0%	10µM*	i	-5%	0%	u
CN(C)C(=O)c1ccc(-c2nccc(NCc3cccs3)n2)cc1	2%	18%	i	-3%	2%	i
Cc1ccc(C)c(N2C(=O)CN=C2Nc2ccccc2Cl)c1	1%	-8%	1.4e-08M*	-11%	0%	1.9e-08M*
CCOC(=O)N1CCN(S(=O)(=O)c2cc(OCC(N)=O)c(C)cc2Cl)CC1	0%	1%	i	6%	7%	i
O=C(O)CCCSc1nc2ccccc2s1	-2%[11.5 µM]	-7%[7.6 µM]	i	11%[11.4 µM]	-8%[11.4 µM]	i
c1ccc(SCc2nc3ccccc3[nH]2)nc1	x	x	i	x	x	u
Cc1cc(C)c(NC(=O)CCCN2CCOCC2)c(C)c1	-4%	0%	i	0%	11%	i
O=C(Nc1ccc(F)c(F)c1)c1ccc2c(c1)OCO2	0%	0%	x	-5%	-1%	x
N=C1C(c2nc3ccccc3c(=O)[nH]2)=C(O)CN1CCc1ccccc1	-1%	u	x	32µM*	-26%	x
CCOC(=O)N1CCN(C(=O)CS(=O)Cc2nc(-c3cccc(C)c3)oc2C)CC1 (stereo unspecified)	0%	1%	x	4%	0%	x
COC(=O)c1cc2c(ccn2-c2ccc(F)cc2)n1CC(=O)N1CCN(C(=O)c2ccco2)CC1	-1%	u	i	25µM*	u	u
CCN(CC)CCCn1c(-c2ccccc2)nc2c(NCCOC)nc(C)nc21	1%	0%	x	32µM*	u	x
O=C(CC1N=C2c3ccccc3N=C(SCc3ccc(F)cc3)N2C1=O)NCc1ccco1 (stereo unspecified)	2%	-25%	2.9e-08M*	u	-24%	2.8e-08M*
O=C(Nc1ccc2c(c1)OCO2)c1c(Cl)nc2sccn12	0%	u	u	u	-24%	1.1e-08M*
O=C(c1cnccn1)N1CCC2(CCCN(c3ccccn3)C2)CC1	-1%	-3%	i	4%	-1%	i
CCCCN(CCCC)CCn1cnc2c([nH]c3ccc(OC)cc32)c1=O	0%	9%	x	u	11%	x
CC1CN(S(=O)(=O)c2ccccc2)CC(C)O1 (stereo unspecified)	1%	3%	i	17%	-7%	i
COC(=O)c1sc2nc(N3CCCCC3)c3c(c2c1N)CC(C)(C)N(C)C3	x	x	5.9e-07M*	x	x	6.6e-07M*
Cc1cc(C)n(-c2nncc(-c3ccccc3)n2)n1	1%	27%	x	0%	-10%	x
Cn1ncc2c(Nc3ccc4ccccc4c3)ncnc21	0%	13%	i	-11%	-9%	i
COC(=O)c1ccc(CSc2nc3c(cnn3-c3ccccc3)c(=O)[nH]2)o1	0%	4µM*	i	u	-14%	i

Screens as filed in PubChem BioAssay.
